HEK293 cAMP cs: qHTS Assay for Agonists of the Thyroid Stimulating Hormone Receptor: Activators of Intracellular cAMP Concentrations in Parental HEK 293; Potency, µM (titrated, usually from 57.1 µM), inactives show at the highest dose activation, usual class: activators; 73,000 tested, 2.5% active; AID 938, 2007; parental HEK293 CNG cAMP sensor, membrane potential fluorescence; note: potency is the fitted concentration of half-maximal effect; % of control where 0% means no effect; nearly all actives have a fitted effect of over 55% in size
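Parental HEK 293 cells stably expressing a cAMP-gated CNG channel were loaded with membrane potential dye containing 100 uM RO 20-1724 for 60 min. Compound added for 30 min; depolarization read as fluorescence intensity at 590 nm.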
TSHR agonist: qHTS Assay for Agonists of the Thyroid Stimulating Hormone Receptor; 73,000 tested, 0.48% active; HEK293-CNG-TSHR cells (CNG channel as cAMP sensor), membrane potential dye, cAMP; Thyrotropin receptor (Homo sapiens), P16473; Potency, µM (titrated, usually from 57.1 µM), without a hit: top-dose activation, actives largely listed as activators; active = well fitted activation curve with a large enough effect in the main read-out, with a control signal flat, not every such curve was filed as active; inconclusive = small, poorly fitted or top-dose-only effect, or a change in a side signal; inactive = no such curve, though single readings can be large or run the other way; % of control where 0% means no effect;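 note: the control signal comes from parental cells without the receptor; potency is the fitted concentration of half-maximal effect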
Target sequence (P16473 whole entry, looked up): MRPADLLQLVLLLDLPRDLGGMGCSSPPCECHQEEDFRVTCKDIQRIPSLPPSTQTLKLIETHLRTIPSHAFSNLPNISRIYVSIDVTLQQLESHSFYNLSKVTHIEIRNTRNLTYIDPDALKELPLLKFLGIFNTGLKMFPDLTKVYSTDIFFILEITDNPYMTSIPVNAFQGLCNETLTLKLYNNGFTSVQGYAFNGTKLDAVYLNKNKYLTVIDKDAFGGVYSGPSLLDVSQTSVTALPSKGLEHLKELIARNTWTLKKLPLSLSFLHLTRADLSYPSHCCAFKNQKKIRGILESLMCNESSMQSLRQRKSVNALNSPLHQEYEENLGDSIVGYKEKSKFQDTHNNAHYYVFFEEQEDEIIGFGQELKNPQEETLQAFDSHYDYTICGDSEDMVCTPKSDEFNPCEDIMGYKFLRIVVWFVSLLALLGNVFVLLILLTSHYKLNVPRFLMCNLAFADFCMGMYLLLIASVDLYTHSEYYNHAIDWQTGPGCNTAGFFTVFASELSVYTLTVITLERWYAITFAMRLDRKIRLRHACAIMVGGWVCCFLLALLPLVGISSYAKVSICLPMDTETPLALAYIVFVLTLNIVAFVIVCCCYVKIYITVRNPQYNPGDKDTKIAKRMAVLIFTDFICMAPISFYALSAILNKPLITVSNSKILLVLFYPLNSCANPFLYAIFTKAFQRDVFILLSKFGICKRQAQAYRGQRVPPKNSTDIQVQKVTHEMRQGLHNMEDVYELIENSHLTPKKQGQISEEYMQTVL
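HEK 293 cells stably expressing TSHR and a modified CNG channel, with CNG-only parental cells as counterscreen, were preloaded 60 min at room temperature with membrane potential dye containing 100 uM RO 20-1724. Compound exposure was 30 min, and depolarization was read as fluorescence at 590 nm.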
parental cAMP: Confirmation Concentration-Response Assay for Agonists of the Thyroid Stimulating Hormone Receptor: Activators of Intracellular cAMP Concentrations in Parental HEK 293; 150 tested, under 10 active; shares compounds with TSHR agonist; activity change, negative = inhibition, % at 32.9 µM; parental HEK293 CNG biosensor, cAMP membrane potential fluorescence; AID 953, 2007
* hit, by the source's call; ? = inconclusive; nt = no result given; [ ] = remark or other dose. The list is not random: actives were taken first. Their share in the collection is about 2.9%. Unless noted, calls come from the whole dose curve; as a rule, active = well fitted curve in the direction sought with a large enough effect; inconclusive = small, poorly fitted or top-dose-only effect, or another doubt; inactive = no such curve, though single readings can be large; an effect the other way counts as inactive or inconclusive.

SMILES | HEK293 cAMP cs | TSHR agonist | parental cAMP
Cc1cc(Cl)c(S(=O)(=O)Nc2ccc3c(c2)OCO3)cc1OCC(N)=O | 20% | 13µM* | -8
O=C(NCc1ccco1)c1cc(-c2cccnc2)nc2ccccc12 | 9% | 20% | nt
O=C(c1csnn1)N1CCC2(CC1)CCN(c1ccccn1)CC2 | 14% | 8% | nt
C=CC(=O)OCCCC | -11% | ? | nt
CCc1cc2c(nc1CC)CCN(CC/C(C)=N/OCC[C@@H]1C=C[C@H](OC(C)=O)[C@H](COC(C)=O)O1)C2 | 6%[11.4 µM] | 3%[11.4 µM] | nt
COc1cc(NC(=O)c2cc(-n3cnnc3)ccc2Cl)cc(OC)c1 | 6% | nt | -1[25.6 µM]
COC(=O)[C@H](Cc1ccccc1)NC(=O)[C@@H](C)CO | -4%[11.4 µM] | -7%[11.4 µM] | nt
COC(=O)CNC(=O)C12CC3(C)CC(C)(CC(C)(C3)C1)C2 | 5% | 13µM* | 8
CCN(CC)S(=O)(=O)c1ccc(Cl)c(C(=O)NC2CCCC2)c1 | 51% | nt | ?
Cc1ccc(S(=O)(=O)NC(=O)Nn2c(C)nnc2C)cc1 | 3% | 10% | 2[25.6 µM]
Oc1ccccc1-c1cc(C(F)(F)C(F)F)nc(-c2ccccc2)n1 | ? | ? | 3
CCOc1ccc(C(=O)NCCCn2ccnc2)cc1 | -1% | 3% | nt
COc1cccc(NS(=O)(=O)c2cn(C)c(=O)n(C)c2=O)c1 | 5% | 2% | nt
COc1ccc(CNc2nc(SC)n[nH]2)cc1OC | 7% | 4% | 4[25.6 µM]
CC(=O)c1ccc(OC2C=CC(C#Cc3ccc(Br)cc3)OC2CO)cc1 (stereo unspecified) | 11%[11.4 µM] | 5%[11.4 µM] | nt
Cc1noc(/C=C/c2ccco2)c1S(=O)(=O)N1CCC(C(=O)NCc2ccco2)CC1 | 12% | 32µM* | 18
C[C@@H](C(=O)Nc1ccc2ccccc2c1)[C@@H]1C[C@@]1(C)[C@@H](NC(=O)c1ccncc1Cl)c1ccccc1 | 9% | 10% | nt
O=C(NCCCCN1CCCC1)c1ccc(-n2c(=O)c(=O)[nH]c3ccccc32)cc1 | -19% | -1% | nt
Cc1ccccc1Cc1c(C)nc2nc(SCC(=O)NCc3ccco3)nn2c1C | 27% | 17%[11.4 µM] | nt
O=C(CSc1nc2scc(-c3ccco3)c2c(=O)n1-c1ccccc1)N1CCOCC1 | 23% | 16µM* | 7
CN1C(=O)N(C)C2(c3ccccc3)Nn3c(s/c(=C/c4ccco4)c3=O)=NC12c1ccccc1 (stereo unspecified) | 4% | 1.6µM* | -1
Cc1nc2scc(-c3cccs3)c2c(=O)o1 | 17% | 2% | nt
CCOc1ccc(NC(=O)CNC(=O)c2ccc(OC)c(OC)c2)cc1 | -3% | 8% | nt
COC(=O)[C@@]1(Cc2ccccc2)[C@H]2c3cc(C(=O)N4CCCC4)n(CCN4CNCC4=O)c3C[C@H]2CN1C(=O)c1ccccc1 | 8% | 9% | nt
COc1ccccc1Nc1nc(C)cc(=O)[nH]1 | 0% | 5% | nt
SMILES | HEK293 cAMP cs | TSHR agonist | parental cAMP
COc1cc(OC)cc(C(=O)N2c3ccc(F)cc3CCC2C)c1 (stereo unspecified) | 30% | 13µM* | 12
O=C(NCCCCN1CCCC1)c1ccc(Cc2nc3ccccc3[nH]2)cc1 | 11% | -4% | nt
Cc1cc(NC(=O)c2ccccc2-c2ccccc2C(=O)O)no1 | 4% | 0% | nt
CCCn1c(C)nc2c(NCCCN(CCO)CCO)nc(C)nc21 | 7% | 2% | nt
COC(=O)C1=C(C)OC(N)=C(C#N)C1c1c(C)nn(-c2ccccc2)c1Cl (stereo unspecified) | 15% | 6.3µM* | 6
COC(=O)c1c(C)n(-c2ccccc2)c2ccc(O)cc12 | 5% | 15% | nt
O=C(O)CCSCC(=O)c1ccc2c(c1)OCCO2 | 14% | 21% | nt
CC(C)c1nnc(NC(=O)CCC(=O)NCc2ccc3c(c2)OCO3)s1 | -6% | 3% | 15[25.6 µM]
Cc1ccc(-c2nnn(CC(=O)N(c3ccccc3)C(C(=O)NC3CCCC3)c3ccco3)n2)o1 (stereo unspecified) | 15% | -4% | nt
CC1=CCC2C(=O)N(c3ccc(Br)cc3C)C(=O)C2C1 (stereo unspecified) | 3% | 25µM* | -2
O=c1/c(=C/c2ccco2)sc2nc(-c3ccccc3Br)nn12 | -29% | -19% | nt

Screens deposited in PubChem BioAssay by National Center for Advancing Translational Sciences (NCATS).
